These results are taken from PubChem BioAssay (Tox21).

Experiment [1] can be described thus: qHTS RealTime-Glo MT Cell Viability Assay in HEK293 cells - 0 hour (AID 1224880). Further: nearly all actives have a fitted effect of over 45% in size. Further: potency means the concentration at half of the fitted maximal effect. Put shortly:
(§1)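 Kinetic, non-lysing viability readout. Seed HEK293 (600/well) with reagent, incubate 5 h at 37 C/5% CO2, pin 23 nL compound in DMSO, incubate at 37 C, read luminescence at 0, 8, 16, 24, 32, 40 h.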
(qHTS replaces the single test concentration by a dilution series.)

Experiment [2] is described as follows: A CellTox Green Cytotoxicity Assay to monitor cytotoxicity in HEK293 cells - 32 hour (AID 1224881). Further: nearly all actives have a fitted effect of over 40% in size. Put shortly: (§2)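 Real-time, in one plate: 600 HEK293 cells/well with dead-cell DNA dye, pinned compound after 5 h, 37 C incubation over 40 h; viable cells give no appreciable fluorescence.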
Experiment [3] can be described thus: A CellTox Green Cytotoxicity Assay to monitor cytotoxicity in HepG2 cells - 0 hour (AID 1224882). Further: nearly all actives have a fitted effect of over 35% in size. The method, boiled down:
(§3)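 Cytotoxicity was tracked as dead-cell DNA fluorescence in HepG2 cells treated with test compounds at 37 C; each time-point value comes from one kinetic series spanning 0, 8, 16, 24, 32 and 40 h.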

The nature of experiment [4]: A CellTox Green Cytotoxicity Assay to monitor cytotoxicity in HEK293 cells - 8 hour (AID 1224884). Further: nearly all actives have a fitted effect of over 35% in size. Put shortly:
as §2

The nature of experiment [5]: qHTS RealTime-Glo MT Cell Viability Assay in HepG2 cells - 16 hour (AID 1224885). Further: nearly all actives have a fitted effect of over 50% in size. Put shortly:
(§4)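 Viability was tracked continuously by NanoLuc luminescence from prosubstrate reduced by living HepG2 cells, at successive time points over 40 h of compound exposure. Cells with reagent were preincubated 5 h at 37 °C before compound addition.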

Experiment [6] is described as follows: qHTS RealTime-Glo MT Cell Viability Assay in HEK293 cells - 24 hour (AID 1224886). Further: top concentration of the series differs between compounds; nearly all actives have a fitted effect of over 50% in size. The method, boiled down:
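Viability tracked continuously by luminescence as live cells reduce a prosubstrate for NanoLuc; HEK293 cells preincubated 5 h, compound-treated at 37 C, and read at 0, 8, 16, 24, 32 and 40 h.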

A short description of experiment [7]: qHTS RealTime-Glo MT Cell Viability Assay in HEK293 cells - 8 hour (AID 1224887). Further: top concentration of the series differs between compounds; nearly all actives have a fitted effect of over 50% in size. The method, boiled down: as §1
The nature of experiment [8]: A CellTox Green Cytotoxicity Assay to monitor cytotoxicity in HEK293 cells - 16 hour (AID 1224888). Further: nearly all actives have a fitted effect of over 35% in size. The method, boiled down: as §2
A short description of experiment [9]: qHTS RealTime-Glo MT Cell Viability Assay in HepG2 cells - 0 hour (AID 1224889). Further: nearly all actives have a fitted effect of over 50% in size. Further: potency means the concentration at half of the fitted maximal effect. Put shortly: as §4
Experiment [10] in a line: A CellTox Green Cytotoxicity Assay to monitor cytotoxicity in HepG2 cells - 8 hour (AID 1224890). Further: nearly all actives have a fitted effect of over 45% in size. Further: potency means the concentration at half of the fitted maximal effect. Put shortly:
as §3

The nature of experiment [11]: qHTS assay to identify small molecule antagonists of the estrogen receptor alpha (ER-alpha) signaling pathway using the BG1 cell line in the presence of 0.1 nM 17-beta-estradiol - cell viability counter screen (AID 1259241). Further: nearly all actives have a fitted effect of over 40% in size. Further: potency means the concentration at half of the fitted maximal effect. Put shortly:
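CellTiter-Fluor read (30 min, 37C) on ER-alpha/ERE-luc VM7Luc4E2 cells; 22 hr compound treatment; agonist 0.1 nM E2 final; same-well multiplex.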

Experiment [12] is described as follows: qHTS assay to identify small molecule antagonists of the androgen receptor (AR) signaling pathway using the MDA cell line in the presence of 0.5 nM R1881 - cell viability counter screen (AID 1259242). Further: nearly all actives have a fitted effect of over 45% in size. Further: potency means the concentration at half of the fitted maximal effect. The method, boiled down:
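Cells seeded at 3,000/well and allowed 5 hr at 37C, 0% CO2 before compound transfer and R1881 (0.5 nM final) addition; 16 hr later, live-cell protease fluorescence indicated cytotoxicity.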

The target of experiment [13] is Estrogen receptor (Homo sapiens) (UniProt P03372). The experiment is described as follows: qHTS assay to identify small molecule antagonists of the estrogen receptor alpha (ER-alpha) signaling pathway using the BG1 cell line in the presence of 0.1 nM 17-beta-estradiol (AID 1259244). Further: nearly all actives have a fitted effect of over 50% in size. Further: potency means the concentration at half of the fitted maximal effect. Put shortly: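 Luciferase signal from VM7Luc4E2 ERE-reporter cells, co-dosed with test compound and 0.1 nM final 17beta-estradiol for 22 h, read with ONE-Glo.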

Experiment [14] in a line: qHTS assay to identify small molecule phospholipidosis (PLD) inducers (AID 1259344; active means well fitted curve in the direction sought with a large enough effect; an effect the other way counts as inactive or inconclusive). The method, boiled down: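 Phospholipid accumulation was scored by imaging: fixed, Hoechst-counterstained HepG2 cells stained with LipidTOX Red after 24 h compound exposure at 37 C. Read-outs were pit count and pit intensity per well or per cell, with amiodarone and DMSO controls.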
Experiment [15] in a line: qHTS assay to identify small molecule HDAC inhibitors - cell viability counter screen (AID 1259365). Put shortly:
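To flag cytotoxic hits, 1,500 wild-type HCT-116 cells per well, plated the day before, receive test compounds for 2hr at 37 C before CellTiter-Glo reagent and a luminescence read.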

Experiment [16] can be described thus: qHTS assay to identify small molecule agonists of the sonic hedgehog signaling (Shh) pathway - cell viability counter screen (AID 1259366). Further: nearly all actives have a fitted effect of over 50% in size. The method, boiled down: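 Fluorescence from CellTiter-Fluor reports live cells in this counter screen. NIH/3T3-derived Gli1-Luc reporter cells receive test compounds for 24hr at 37C; reagent goes in at 23hr.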
A short description of experiment [17]: qHTS assay to identify small molecule antagonists of the sonic hedgehog signaling (Shh) pathway - cell viability counter screen (AID 1259367). Further: nearly all actives have a fitted effect of over 55% in size. Further: potency means the concentration at half of the fitted maximal effect. Put shortly:
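Viability was read by CellTiter-Fluor fluorescence in the same wells, reagent added 23 hr into compound treatment and incubated 1 hr at 37C. The 3T3 Gli1-Luc reporter cells (2,000/well) received conditioned medium after compound and ran 24 hr.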

A short description of experiment [18]: qHTS assay to identify small molecule HDAC inhibitors (AID 1259364). Further: potency means the concentration at half of the fitted maximal effect.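 Further: wild-type HCT-116 cells with endogenous class I/II HDAC activity; nearly all actives have a fitted effect of over 45% in size.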 The method, boiled down: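 HCT-116 wt cells, 1,500/well, overnight attach. Compounds (DMSO) 2 h, 37 °C. HDAC-Glo I/II, 30 min RT. Luminescence.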
Experiment [19] in a line: A CellTox Green Cytotoxicity Assay to monitor cytotoxicity in HepG2 cells - 32 hour (AID 1224883). Further: nearly all actives have a fitted effect of over 50% in size. Put shortly: as §3
For experiment [20], the target named is Androgen receptor (Homo sapiens) (UniProt P10275). The experiment is described as follows: qHTS assay to identify small molecule antagonists of the androgen receptor (AR) signaling pathway using the MDA cell line in the presence of 0.5 nM R1881 (AID 1259243). Put shortly: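 Luminescence from an AR/GR-responsive MMTV-luciferase construct in MDA-kb2 breast carcinoma cells, read 30 min after ONE-Glo, following 16 hr co-treatment with compounds and 0.5 nM R1881.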

Several values for one entry are separate records, joined by “and”; a condition that tells them apart may be missing. Identical values can stand only once. Inconclusive results are not listed. Where a structure was tested more than once in an assay, its records may differ in their call. Activity calls are given as the source filed them. Unless noted, the call rests on the fitted dose curve; in most records, active means well fitted curve in the direction sought with a large enough effect in the repeat runs; inconclusive means weak or mixed curves; inactive means no such curve, though single readings can be large; an effect the other way counts as inactive or inconclusive.

Chain of Estrogen receptor (Homo sapiens) (P03372 whole entry, looked up): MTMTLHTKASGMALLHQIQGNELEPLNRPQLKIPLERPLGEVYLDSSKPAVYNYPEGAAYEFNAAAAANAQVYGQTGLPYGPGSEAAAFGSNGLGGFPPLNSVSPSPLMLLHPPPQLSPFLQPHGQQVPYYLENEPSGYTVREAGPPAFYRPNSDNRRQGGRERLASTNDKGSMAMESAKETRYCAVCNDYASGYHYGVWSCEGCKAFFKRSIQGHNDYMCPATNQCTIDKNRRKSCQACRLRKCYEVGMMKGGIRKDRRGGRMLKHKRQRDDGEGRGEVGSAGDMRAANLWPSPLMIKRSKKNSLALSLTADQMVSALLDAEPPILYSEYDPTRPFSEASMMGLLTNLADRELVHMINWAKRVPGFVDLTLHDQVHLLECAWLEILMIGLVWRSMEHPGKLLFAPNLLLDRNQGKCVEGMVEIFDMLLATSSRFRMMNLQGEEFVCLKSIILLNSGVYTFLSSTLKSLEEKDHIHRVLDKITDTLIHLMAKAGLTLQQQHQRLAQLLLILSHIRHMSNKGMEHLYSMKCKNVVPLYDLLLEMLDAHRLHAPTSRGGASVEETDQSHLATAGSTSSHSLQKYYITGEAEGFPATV
Chain of Androgen receptor (Homo sapiens) (P10275 whole entry, looked up): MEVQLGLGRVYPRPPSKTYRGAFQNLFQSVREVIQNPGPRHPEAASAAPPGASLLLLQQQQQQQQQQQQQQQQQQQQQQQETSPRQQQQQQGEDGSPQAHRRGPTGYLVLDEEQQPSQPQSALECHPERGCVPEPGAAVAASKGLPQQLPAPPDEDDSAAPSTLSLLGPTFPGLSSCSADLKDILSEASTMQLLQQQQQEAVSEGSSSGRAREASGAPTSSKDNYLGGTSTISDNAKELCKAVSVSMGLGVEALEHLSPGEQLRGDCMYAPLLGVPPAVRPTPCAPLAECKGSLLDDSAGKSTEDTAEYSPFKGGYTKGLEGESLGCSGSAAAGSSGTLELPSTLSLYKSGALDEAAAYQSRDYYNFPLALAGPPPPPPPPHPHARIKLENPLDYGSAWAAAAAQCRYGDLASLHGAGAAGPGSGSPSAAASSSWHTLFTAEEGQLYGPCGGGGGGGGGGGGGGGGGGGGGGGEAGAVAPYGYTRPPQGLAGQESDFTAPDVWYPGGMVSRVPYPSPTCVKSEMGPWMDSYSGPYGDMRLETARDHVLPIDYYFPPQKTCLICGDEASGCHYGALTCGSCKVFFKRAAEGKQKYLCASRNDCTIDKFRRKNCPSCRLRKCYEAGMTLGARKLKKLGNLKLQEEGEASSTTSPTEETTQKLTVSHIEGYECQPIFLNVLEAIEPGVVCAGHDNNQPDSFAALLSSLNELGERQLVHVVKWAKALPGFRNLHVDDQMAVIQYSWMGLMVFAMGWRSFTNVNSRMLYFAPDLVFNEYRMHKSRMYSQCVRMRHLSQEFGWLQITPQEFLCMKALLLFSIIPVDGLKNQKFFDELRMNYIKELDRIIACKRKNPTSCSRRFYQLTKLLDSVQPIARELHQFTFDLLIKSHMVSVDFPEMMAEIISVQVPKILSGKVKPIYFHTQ

Turning to `O=c1oc2ccccc2c(O)c1C(CC(O)c1ccc(-c2ccc(Br)cc2)cc1)c1ccccc1` (stereo not drawn), the Potency in experiment [1] is 18.4 µM (active) and 12 µM (active); in [9] it was 20.7 µM (active) and 21.3 µM (active). In addition, the Potency result in [2], in [3], in [4], in experiment [5], in [6] and in experiment [7] was “inactive” each time. Further, the Potency entry in experiment [8], in experiment [10], in [11], in [12], in experiment [13] and in experiment [16] was “inactive” each time. The Potency entry in experiment [17] was “inactive”. The molecule was classed as inactive in experiment [14] and in experiment [15].
With `C=CCc1ccc(OC)cc1`, the Potency result in experiment [1], in experiment [2], in experiment [3], in experiment [4], in experiment [5] and in experiment [6] was “inactive” each time. In addition, the Potency result in [7], in experiment [8], in experiment [9], in [10], in [11] and in experiment [12] was “inactive” throughout. For the same molecule, the Potency entry in experiment [16] and in experiment [17] was “inactive” throughout. Also, the result in experiment [15] was inactive.
Take `Cc1ccc(OP(=O)(Oc2ccc(C)cc2)Oc2ccc(C)cc2)cc1`: the Potency entry in experiment [1], in experiment [2], in [3], in experiment [4], in experiment [5] and in experiment [6] was “inactive” throughout. The Potency entry in [7], in experiment [8], in [9], in experiment [10], in [11] and in experiment [12] was “inactive” in each case. The Potency result in [18], in experiment [16] and in experiment [17] was “inactive” in each case. For the same molecule, the molecule was classed as inactive in experiment [15].
For the molecule `CCCCC(CC)COC(=O)Cl` (stereo not drawn), the Potency result in experiment [1], in experiment [2], in [3], in experiment [4], in experiment [5] and in [6] was “inactive” throughout. For the same molecule, the Potency entry in [7], in experiment [8], in [9], in experiment [11], in experiment [12] and in [13] was “inactive” each time. Moreover, the Potency result in [16] and in experiment [17] was “inactive” throughout. Besides, the Potency entry in experiment [10] was “inactive and 38.9 µM (active)”. The molecule was called inactive in experiment [15].
As to `O=[N+]([O-])c1ccc(O)c([N+](=O)[O-])c1`, the Potency result in experiment [1], in experiment [3], in [19], in experiment [4], in experiment [5] and in experiment [6] was “inactive” throughout. Besides, the Potency entry in experiment [7], in experiment [8], in experiment [9] and in [10] was “inactive” in each case. Also, the Potency in [11] is 30.8 µM (active) and 27.3 µM (active); in [12], 24.4 µM (active) and 27.3 µM (active); in [20] it was 30.8 µM (active) and 54.5 µM (active); in experiment [13], 48.8 µM (active) and 48.6 µM (active); in experiment [18], 30.8 µM (active) and 27.3 µM (active); in experiment [17], 48.8 µM (active). The outcome in experiment [15] was inactive.
In the case of `COP(=S)(OC)Oc1ccc([N+](=O)[O-])cc1`, the Potency result in [1], in [2], in experiment [3], in [4], in experiment [5] and in experiment [6] was “inactive” in each case. Moreover, the Potency result in [7], in experiment [8], in experiment [9], in [10], in experiment [11] and in [12] was “inactive” throughout. In addition, the Potency result in experiment [13], in experiment [16] and in experiment [17] was “inactive” in each case. The result in experiment [15] was inactive.
Regarding `Cc1ccc(N)c(N)c1`, the Potency entry in experiment [1], in [2], in experiment [3], in [4], in experiment [5] and in [7] was “inactive” each time. For the same molecule, the Potency result in experiment [8], in [9], in experiment [10], in [11], in experiment [12] and in experiment [16] was “inactive” each time. For the same molecule, the call in experiment [15] was inactive.
Take `CC(C)NC(C)C`: the Potency entry in [1], in experiment [2], in experiment [3], in [4], in [5] and in [6] was “inactive” throughout. The Potency result in experiment [7], in experiment [8], in experiment [9], in experiment [10], in [11] and in experiment [12] was “inactive” each time. The Potency result in [13], in experiment [18], in [16] and in experiment [17] was “inactive” throughout. In addition, the molecule was classed as inactive in experiment [14] and in [15].
